Among the data in the supplement of paper PMC10849652 are log2 fold change values, retold here.

Holding throughout (assay): log2 fold change, soluble protein after heating vs DMSO (PISA); higher = thermal stabilisation; K562 lysate, 10 uM; active = over 0.2 and 3.5 SD of the protein, either way, in both replicates (recomputed)
Compound in experiment [1]: NCC(=O)Nc1ccc(-n2nc(C(F)(F)F)cc2-c2ccc3c(ccc4ccccc43)c2)cc1
A digest of the protocol:
(§1)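 A 30 min treatment with 10 μM compound was applied to crude K562 extract at 1 mg/mL protein in PBS pH 7.4 with 1 mM MgCl2. Heating for 3 min spanned 48°C-58°C, after which aliquots were pooled, adjusted to 0.5% NP-40 at 4°C and spun at 21,000xg for 90 min. TMTpro 16plex LC-MS/MS of the supernatant, with channel sums equalised, gave values recorded as log-two fold change in thermal stability against solvent controls, from duplicates.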

Compound in the next experiment: O=C(CCCCCCC(=O)Nc1ccccc1)NO [vorinostat]
Put shortly: as §1

Compound in the next experiment: O=C(O)c1ccc2c(c1)nc(Nc1cccc(Cl)c1)c1ccncc12 [silmitasertib]
A digest of the protocol:
as §1

Compound in experiment [2]: O=C1NC(=O)C(c2cnc3ccccn23)=C1c1cn2c3c(cc(F)cc13)CN(C(=O)N1CCCCC1)CC2
Put shortly: as §1

Compound in a further experiment: c1cn2cc(-c3ccc4cn[nH]c4c3)nc(Nc3ccc(N4CCOCC4)cc3)c2n1 [entospletinib]
A digest of the protocol: as §1

Of roughly 8,800 targets only a part is listed; those with a hit were picked by preference. About 0.5% of all pairs of compound and target were hits. Unmarked numbers belong to inactive results.

Sequence of UniProt Q99795 (Q99795 whole entry, looked up): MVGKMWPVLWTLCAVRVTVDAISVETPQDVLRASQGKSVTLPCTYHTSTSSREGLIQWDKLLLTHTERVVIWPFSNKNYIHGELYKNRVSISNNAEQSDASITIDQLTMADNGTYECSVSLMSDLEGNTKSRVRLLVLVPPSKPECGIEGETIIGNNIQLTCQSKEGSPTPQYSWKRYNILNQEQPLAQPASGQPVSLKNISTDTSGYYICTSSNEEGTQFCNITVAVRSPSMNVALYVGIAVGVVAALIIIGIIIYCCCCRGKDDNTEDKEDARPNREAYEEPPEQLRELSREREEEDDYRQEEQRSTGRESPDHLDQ
Sequence of UniProt Q9Y4H2 (Q9Y4H2 whole entry, looked up): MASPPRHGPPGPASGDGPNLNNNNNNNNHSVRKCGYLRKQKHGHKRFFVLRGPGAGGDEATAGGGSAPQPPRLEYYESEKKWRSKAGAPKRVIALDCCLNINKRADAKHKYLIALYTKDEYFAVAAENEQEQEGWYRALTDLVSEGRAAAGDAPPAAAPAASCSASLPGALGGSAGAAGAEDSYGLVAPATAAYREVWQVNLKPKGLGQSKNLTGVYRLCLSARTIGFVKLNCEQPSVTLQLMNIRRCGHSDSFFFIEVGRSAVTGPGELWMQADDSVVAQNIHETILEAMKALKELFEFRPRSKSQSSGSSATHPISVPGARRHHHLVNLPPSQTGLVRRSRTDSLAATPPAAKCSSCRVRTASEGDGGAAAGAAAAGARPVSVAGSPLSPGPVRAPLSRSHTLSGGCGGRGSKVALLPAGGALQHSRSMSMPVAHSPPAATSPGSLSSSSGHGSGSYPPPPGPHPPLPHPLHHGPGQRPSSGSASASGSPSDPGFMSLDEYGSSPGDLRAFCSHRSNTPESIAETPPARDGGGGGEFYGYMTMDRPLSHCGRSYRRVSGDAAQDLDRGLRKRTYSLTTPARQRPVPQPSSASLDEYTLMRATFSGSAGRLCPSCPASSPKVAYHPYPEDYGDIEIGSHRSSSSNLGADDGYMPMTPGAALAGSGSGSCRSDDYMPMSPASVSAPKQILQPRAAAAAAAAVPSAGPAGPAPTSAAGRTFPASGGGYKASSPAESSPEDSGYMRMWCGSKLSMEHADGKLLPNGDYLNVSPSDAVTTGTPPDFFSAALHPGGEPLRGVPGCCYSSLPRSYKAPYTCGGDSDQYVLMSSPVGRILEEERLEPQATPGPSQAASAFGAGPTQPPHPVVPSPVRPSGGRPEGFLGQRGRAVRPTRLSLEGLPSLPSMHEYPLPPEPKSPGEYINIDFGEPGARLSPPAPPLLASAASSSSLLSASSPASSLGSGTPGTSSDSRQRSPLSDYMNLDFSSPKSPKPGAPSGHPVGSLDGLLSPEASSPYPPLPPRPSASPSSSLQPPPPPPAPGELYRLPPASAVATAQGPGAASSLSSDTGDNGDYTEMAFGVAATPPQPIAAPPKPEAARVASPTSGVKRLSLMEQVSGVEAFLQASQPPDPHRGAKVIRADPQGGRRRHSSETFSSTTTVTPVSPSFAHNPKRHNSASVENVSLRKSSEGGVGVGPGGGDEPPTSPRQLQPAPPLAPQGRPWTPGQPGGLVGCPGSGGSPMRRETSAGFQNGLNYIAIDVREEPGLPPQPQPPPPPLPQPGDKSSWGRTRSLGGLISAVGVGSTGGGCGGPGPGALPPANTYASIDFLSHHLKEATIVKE
Sequence of UniProt Q7Z4V5 (Q7Z4V5 whole entry, looked up): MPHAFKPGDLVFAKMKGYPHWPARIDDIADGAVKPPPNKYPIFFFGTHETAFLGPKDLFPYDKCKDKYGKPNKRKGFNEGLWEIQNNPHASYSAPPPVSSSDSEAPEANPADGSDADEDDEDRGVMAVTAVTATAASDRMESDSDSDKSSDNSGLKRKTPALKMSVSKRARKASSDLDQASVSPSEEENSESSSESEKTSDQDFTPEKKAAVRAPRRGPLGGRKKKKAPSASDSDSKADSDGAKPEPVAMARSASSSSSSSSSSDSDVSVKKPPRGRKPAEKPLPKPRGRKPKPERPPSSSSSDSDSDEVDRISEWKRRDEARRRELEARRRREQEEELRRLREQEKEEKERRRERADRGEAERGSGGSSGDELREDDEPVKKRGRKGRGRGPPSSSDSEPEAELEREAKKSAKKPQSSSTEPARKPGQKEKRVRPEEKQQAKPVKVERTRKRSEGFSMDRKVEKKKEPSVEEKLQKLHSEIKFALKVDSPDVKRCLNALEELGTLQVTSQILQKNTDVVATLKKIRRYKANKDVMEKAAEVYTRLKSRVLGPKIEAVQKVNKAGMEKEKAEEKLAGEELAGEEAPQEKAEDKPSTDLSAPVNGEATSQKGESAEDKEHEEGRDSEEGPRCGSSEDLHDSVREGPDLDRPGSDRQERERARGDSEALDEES
Sequence of UniProt P22692 (P22692 whole entry, looked up): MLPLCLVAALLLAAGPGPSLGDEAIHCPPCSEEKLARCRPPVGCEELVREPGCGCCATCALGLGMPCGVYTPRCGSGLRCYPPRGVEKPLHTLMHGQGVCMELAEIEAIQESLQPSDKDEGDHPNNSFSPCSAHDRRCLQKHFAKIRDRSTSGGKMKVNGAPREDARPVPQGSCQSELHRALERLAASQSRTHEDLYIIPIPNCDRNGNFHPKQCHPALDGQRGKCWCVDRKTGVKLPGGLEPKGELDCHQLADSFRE
Sequence of UniProt Q92769 (Q92769 whole entry, looked up): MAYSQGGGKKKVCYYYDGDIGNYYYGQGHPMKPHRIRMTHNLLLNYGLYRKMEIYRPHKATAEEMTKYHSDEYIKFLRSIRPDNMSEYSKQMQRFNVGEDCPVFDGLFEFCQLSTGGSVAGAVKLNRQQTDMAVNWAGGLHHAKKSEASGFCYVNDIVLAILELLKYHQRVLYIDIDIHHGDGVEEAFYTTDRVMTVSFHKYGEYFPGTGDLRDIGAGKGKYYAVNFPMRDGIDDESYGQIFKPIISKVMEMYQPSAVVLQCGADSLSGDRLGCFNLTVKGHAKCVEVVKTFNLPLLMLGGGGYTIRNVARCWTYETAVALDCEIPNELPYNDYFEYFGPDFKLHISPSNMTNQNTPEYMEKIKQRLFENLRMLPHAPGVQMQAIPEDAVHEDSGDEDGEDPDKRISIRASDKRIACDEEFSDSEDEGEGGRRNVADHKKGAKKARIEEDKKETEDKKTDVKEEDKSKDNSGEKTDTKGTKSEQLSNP
Sequence of UniProt Q9Y573 (Q9Y573 whole entry, looked up): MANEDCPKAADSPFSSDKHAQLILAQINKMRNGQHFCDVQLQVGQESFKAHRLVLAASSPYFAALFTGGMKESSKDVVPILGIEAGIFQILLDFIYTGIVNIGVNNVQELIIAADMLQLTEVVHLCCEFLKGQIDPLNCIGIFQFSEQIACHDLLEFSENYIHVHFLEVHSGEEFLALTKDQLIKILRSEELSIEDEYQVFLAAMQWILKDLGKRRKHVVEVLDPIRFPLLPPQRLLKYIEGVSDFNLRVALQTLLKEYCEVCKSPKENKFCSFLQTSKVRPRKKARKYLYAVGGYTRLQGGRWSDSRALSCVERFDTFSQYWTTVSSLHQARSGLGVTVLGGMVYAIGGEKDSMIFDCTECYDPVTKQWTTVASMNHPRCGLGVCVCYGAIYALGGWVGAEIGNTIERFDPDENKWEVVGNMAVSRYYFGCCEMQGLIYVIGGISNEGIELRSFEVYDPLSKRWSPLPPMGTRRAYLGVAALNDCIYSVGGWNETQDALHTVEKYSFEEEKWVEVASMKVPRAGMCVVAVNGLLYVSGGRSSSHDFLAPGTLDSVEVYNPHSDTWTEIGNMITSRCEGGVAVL
Sequence of UniProt P28161 (P28161 whole entry, looked up): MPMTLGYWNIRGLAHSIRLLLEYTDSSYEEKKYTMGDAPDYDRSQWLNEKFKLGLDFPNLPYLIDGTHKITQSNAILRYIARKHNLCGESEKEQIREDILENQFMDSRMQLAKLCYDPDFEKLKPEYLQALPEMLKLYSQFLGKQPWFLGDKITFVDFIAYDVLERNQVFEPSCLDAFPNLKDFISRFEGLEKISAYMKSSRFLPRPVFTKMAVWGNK
Sequence of UniProt Q9NPR9 (Q9NPR9 whole entry, looked up): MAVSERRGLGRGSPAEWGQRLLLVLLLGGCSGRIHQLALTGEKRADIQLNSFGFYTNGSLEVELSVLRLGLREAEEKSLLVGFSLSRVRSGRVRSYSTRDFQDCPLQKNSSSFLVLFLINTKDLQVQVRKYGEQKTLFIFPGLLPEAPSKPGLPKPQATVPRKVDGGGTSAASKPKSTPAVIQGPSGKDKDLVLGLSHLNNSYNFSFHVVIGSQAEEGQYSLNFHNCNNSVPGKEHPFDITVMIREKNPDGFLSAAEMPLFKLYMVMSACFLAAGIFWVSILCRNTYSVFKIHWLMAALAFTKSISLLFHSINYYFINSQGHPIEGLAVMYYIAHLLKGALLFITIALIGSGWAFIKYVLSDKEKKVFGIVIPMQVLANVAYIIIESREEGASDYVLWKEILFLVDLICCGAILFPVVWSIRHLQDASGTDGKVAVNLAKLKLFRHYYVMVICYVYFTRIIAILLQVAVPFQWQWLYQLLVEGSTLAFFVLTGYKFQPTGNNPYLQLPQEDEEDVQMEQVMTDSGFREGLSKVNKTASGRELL
Sequence of UniProt Q96A47 (Q96A47 whole entry, looked up): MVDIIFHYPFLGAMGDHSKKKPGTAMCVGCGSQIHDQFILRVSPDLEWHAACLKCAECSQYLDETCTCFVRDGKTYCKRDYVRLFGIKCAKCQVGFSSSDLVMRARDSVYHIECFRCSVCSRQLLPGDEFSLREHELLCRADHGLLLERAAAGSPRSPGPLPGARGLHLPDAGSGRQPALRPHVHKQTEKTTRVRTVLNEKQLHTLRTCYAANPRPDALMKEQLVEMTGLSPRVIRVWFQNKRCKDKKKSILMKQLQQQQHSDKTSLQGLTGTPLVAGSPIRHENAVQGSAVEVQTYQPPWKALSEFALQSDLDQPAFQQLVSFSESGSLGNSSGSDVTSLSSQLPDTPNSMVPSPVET
Sequence of UniProt Q01628 (Q01628 whole entry, looked up): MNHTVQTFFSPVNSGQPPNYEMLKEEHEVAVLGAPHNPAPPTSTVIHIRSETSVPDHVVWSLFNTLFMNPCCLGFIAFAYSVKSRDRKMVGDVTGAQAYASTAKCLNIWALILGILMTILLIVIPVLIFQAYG

IL18R1 (UniProt Q13478): the log2 fold change is -0.246 in experiment [1]; 0.198 in the experiment with vorinostat; -0.33 in the experiment with silmitasertib; 0.075 in experiment [2]; -0.084 in the experiment with entospletinib.
On the same counts, the results for HDHD5 (UniProt Q9BXW7) are 0.018, -0.249 (active), 0.043, -0.002 and -0.059.
Regarding ITPRIP (UniProt Q8IWB1), the log2 fold change was -0.33 in the experiment with vorinostat and 0.095 with silmitasertib.
As to ITGB1BP2 (UniProt Q9UKP3), the log2 fold change in experiment [1] is 0.053; with entospletinib, 0.107.
For GTPBP6 (UniProt O43824), the log2 fold change in experiment [1] is 0.069; with entospletinib, 0.255.
For IFITM3 (UniProt Q01628), the log2 fold change in experiment [1] is -0.02; in the experiment with vorinostat, 0.067; with silmitasertib, -0.129; in experiment [2], 0.069; with entospletinib, 0.059.
As for HYDIN (UniProt Q4G0P3), the values for the log2 fold change (in experiment [1]; with entospletinib) were 0.028 and -0.005, respectively.
With HSPA8 (UniProt E9PN89), the log2 fold change with vorinostat was -0.01; with silmitasertib it was 0.016; in experiment [2] it was -0.017; with entospletinib, -0.024.
For the target GSTM2 (UniProt P28161), the log2 fold change was 0.017 in experiment [1], 0.323 (active) with vorinostat, 0.378 (active) with silmitasertib and 0.044 in the experiment with entospletinib.
Take HMGA1 isoform 2 (UniProt P17096): the figures for the log2 fold change (with vorinostat; in the experiment with silmitasertib; in experiment [2]) were 0.205, -0.047 and 0.128, respectively.
In the case of GPLD1 (UniProt P80108), in experiment [2], the log2 fold change is 0.366.
With GPA33 (UniProt Q99795), the log2 fold change in experiment [1] was 0.041; in the experiment with vorinostat it was 0.14; with silmitasertib it was 0.051; with entospletinib it was 0.017.
Consider GNB4 (UniProt Q9HAV0), for which the log2 fold change in the experiment with vorinostat is 0.006; with silmitasertib, 0.017; in experiment [2], -0.059; with entospletinib it was 0.029.
Turning to HEATR3 (UniProt Q7Z4Q2), the log2 fold change in experiment [1] was -0.03; with vorinostat, -0.5 (active); in the experiment with silmitasertib, 0.013; in experiment [2], -0.017; with entospletinib, -0.006.
For the target HMGN5 (UniProt Q5JSK9), in the experiment with entospletinib, the log2 fold change was -0.187.
With JAK3 (UniProt P52333), the log2 fold change in experiment [1] was -0.319; in experiment [2] it was -0.002.
Regarding HDAC2 (UniProt Q92769), the log2 fold change in experiment [1] was 0.001; with silmitasertib, -0.002; in experiment [2], 0.057; in the experiment with entospletinib it was -0.005.
For the target HNRNPM (UniProt M0QZM1), the log2 fold change in experiment [1] was 0.125; in experiment [2] it was 0.038; in the experiment with entospletinib it was 0.
Take IGFBP4 (UniProt P22692): the log2 fold change in the experiment with vorinostat is 0.049; with silmitasertib, -0.026; in experiment [2], 0.023.
In the case of IPP (UniProt Q9Y573), the log2 fold change in experiment [1] is 0.04; with vorinostat, -0.633 (active); in the experiment with silmitasertib it was 0.205; in the experiment with entospletinib, 0.074.
For ICAM2 (UniProt P13598), the log2 fold change in experiment [1] is -0.016; with vorinostat it was 0.148; in the experiment with silmitasertib it was -0.029; in experiment [2], -0.021; in the experiment with entospletinib, -0.018.
On the same counts, the results for GSE1 (UniProt Q14687) are 0.029, -0.286 (active), -0.006, -0.006 and -0.017.
In the case of GPR108 (UniProt Q9NPR9), the log2 fold change was -0.001 in experiment [1]; -0.024 with vorinostat; 0.001 with silmitasertib; -0.007 in experiment [2]; -0.008 in the experiment with entospletinib.
Take ISL2 (UniProt Q96A47): the log2 fold change in the experiment with vorinostat was -0.026; with silmitasertib, 0.04; in experiment [2], 0.179.
On to KIAA0930 isoform 2 (UniProt Q6ICG6), for which the log2 fold change was 0.046 in experiment [1], -0.057 in experiment [2] and 0.062 with entospletinib.
Take HNRNPD (UniProt D6RF44): the log2 fold change in experiment [2] was -0.04.
Consider ITPR2 (UniProt Q14571), for which the log2 fold change was -0.965 (active) in the experiment with vorinostat and 0.024 with silmitasertib.
Turning to ILKAP (UniProt Q9H0C8), the log2 fold change in experiment [1] was -0.05; in the experiment with vorinostat, -0.288 (active); with silmitasertib, 0.053; in experiment [2], -0.024; with entospletinib, -0.001.
On to IMPDH2 (UniProt H0Y4R1), for which the values for the log2 fold change (in experiment [1]; in experiment [2]; in the experiment with entospletinib) were -0.044, 0.05 and -0.042, respectively.
Take HDGFL2 isoform 2 (UniProt Q7Z4V5): the log2 fold change was 0.02 in experiment [1]; 0.117 with vorinostat; -0.013 with silmitasertib; 0.01 in experiment [2]; -0.012 with entospletinib.
On the same counts, the results for GTF2I (UniProt P78347) are -0.001, -0.287 (active), 0.091, -0.005 and -0.017.
As for HOMER3 (UniProt Q9NSC5), the log2 fold change in experiment [2] was -0.022.
Turning to HSPBAP1 (UniProt Q96EW2), the log2 fold change with vorinostat was -0.07; in the experiment with silmitasertib, 0.044; in experiment [2] it was -0.014; in the experiment with entospletinib, -0.125.
As to GIT1 (UniProt Q9Y2X7), the log2 fold change was -0.043 in experiment [1]; -0.32 (active) with vorinostat; 0.009 in the experiment with silmitasertib; 0.006 in experiment [2]; -0.005 with entospletinib.
For the target HNRNPUL1 (UniProt M0R247), the log2 fold change is 0.197 with vorinostat and -0.037 in the experiment with silmitasertib.
Regarding IRS2 (UniProt Q9Y4H2), the log2 fold change is -0.034 in the experiment with vorinostat, -0.065 in the experiment with silmitasertib and 0.14 in experiment [2].
As to KATNBL1 (UniProt Q9H079), the log2 fold change is 0.111 in experiment [1]; -0.176 with vorinostat; -0.02 with silmitasertib; 0.144 in experiment [2]; 0.234 in the experiment with entospletinib.
